We go through 38 compounds from PubChem BioAssay (NCI).

This is part of a sample that, as a whole, favours compounds with a hit. Of some 83,000 tested, about 20% had one in any assay.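 Growth was measured after 48 h exposure to one concentration of compound in 96-well plates. Values under 10 count as active.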 Calls of active or inactive are those of the source.

In the assay the test system is MDA-MB-435 melanoma. As to the kind of experiment: NCI-60 one-dose screen, 48 h (100 = growth as untreated, 0 = no growth, -100 = all killed). Conditions: 10 µM unless noted.
For the compound `CCN(CC)CCC(=O)c1cccc2ccccc12`, the growth is 108% (inactive). For `COc1cc(C2C=C(C)N=C3SC=C(C)N32)cc(OC)c1OC` (stereo not drawn) the value was -33.3% (active); for `O=C(CCCn1c2c(sc3ccccc32)c(=O)n2nnc(-c3ccccc3)c12)NCCc1cnc[nH]1`, -95.1% (active); for `O=c1oc2cc(OS(=O)(=O)c3ccc(F)cc3)ccc2c2c1CCCCC2`, 78.5% (inactive). The result for `C=C1C(=O)O[C@H]2[C@H]1CC/C(Cn1cc(-c3ccsc3)nn1)=C\CC[C@@]1(C)O[C@@H]21` reads -16% (active); that for `Cc1cc(NC(=O)COC(=O)c2sc3cc(F)ccc3c2Cl)no1`, 108% (inactive).

Consider `CNC(=O)c1cc(Oc2ccc3c(c2)sc2nc(-c4ccc(Cl)cc4)cn23)ccn1`, for which the growth was 97.7% (inactive). The result for `O=C(NCCCN1CCN(CCCNC(=O)C2CCCCC2)CC1)C1CCCCC1` reads 96.4% (inactive); that for `COc1ccc(/C=C/C(=O)c2ccc(B(O)O)cc2)cc1O`, 3.03% (active). For `NCCSC(c1ccccc1)(c1ccccc1)c1ccccc1` the value was -52.9% (active); for `COc1ccc(/C=C/C(=O)/C=C/c2cc3ccc(Cl)cc3[nH]c2=O)cc1`, 81.5% (inactive).

For the compound `CCn1cc(C2NC(=O)c3cc(F)ccc3N2)c2cccc(Cl)c21` (stereo not drawn), the growth was -31.7% (active).

For `O=C(O)c1cn(C2CC2)c2cc(N3CCN(S(=O)(=O)c4ccc(Cl)c(Cl)c4)CC3)c(F)cc2c1=O`, the growth was 13% (inactive). For the compound `O=C(Nc1ccc(F)cc1)c1cc([N+](=O)[O-])ccc1O`, the growth is 72.2% (inactive). Turning to `O=C(Nc1ccc(I)cc1)c1cc([N+](=O)[O-])ccc1O`, the growth was 38.5% (inactive). Consider `CC(C)(C)OC(=O)N[C@@H](Cc1ccccc1)C(=O)N(Cc1ccccc1)C1(C(=O)NCc2ccccc2)CCN(Cc2ccccc2)CC1`, for which the growth is 41% (inactive). Regarding `C=C1C(=O)O[C@H]2[C@H]1CC/C(COC(=O)NCc1cc(OC)cc(OC)c1)=C\CC[C@@]1(C)O[C@@H]21`, the growth is -29.1% (active). With `O=C(CN1CCN(c2cc3c(cc2F)c(=O)c(C(=O)O)cn3C2CC2)CC1)Nc1ccc(C(=O)/C=C/c2ccccc2)cc1`, the growth was 19.2% (inactive). For `C=C1C(=O)O[C@H]2[C@H]1CC/C(COC(=O)NCCc1cccc(OC)c1)=C\CC[C@@]1(C)O[C@@H]21`, the growth was 39.6% (inactive). On to `COc1ccc(/C(=N/O)c2cc(OC)c(OC)c(OC)c2)c(OC)c1N`, for which the growth was -42.3% (active).

Turning to `Cc1cccc(NC(=O)c2sc3nc4c(cc3c2N)CCCC4)c1`, the growth is -22.9% (active). With `O=S(=O)(NCCNc1cc(-c2cn(-c3ccccc3)nc2-c2ccccc2)ccn1)c1ccc(F)cc1`, the growth was 83.9% (inactive).

`COc1ccc(/C=C2\CCCC3=C2NC(C)=NC3c2ccc(OC)c(OC)c2)cc1OC` (stereo not drawn): the growth is 1.49% (active). Turning to `N#Cc1ccc(NC(=O)c2ccc3cccnc3c2O)cc1`, the growth was 26.2% (inactive). As for `Cc1sc(N=Nc2ccc(N(C)C)cc2)[n+]([O-])c1C`, the growth was 101% (inactive). Regarding `CCOC(=O)/C=C\C(=O)NC(N)=O`, the growth was 106% (inactive).

Consider `CCSc1nnc(Nc2ccc(C(C)C)cc2)s1`, for which the growth is 86.7% (inactive). The result for `Clc1ccc([I+]c2ccc(Cl)cc2Cl)c(Cl)c1` reads 82.2% (inactive); that for `CC(=O)n1cc([C@H]2CC[C@H](c3cn(C(C)=O)c4ccccc34)c3c2[nH]c2ccccc32)c2ccccc21`, 93.1% (inactive); that for `O=c1c2cccc3c(Nc4ccc(F)cc4)ccc(c32)c2nc3ccccc3n12`, 99.6% (inactive).

As for `Clc1nc(-c2cccnc2)nc2sc3c(c12)CCCCCC3`, the growth is 97.3% (inactive).

`COc1cc(NC(=O)CCl)ccc(=O)c1`: the growth is 69.8% (inactive).

Regarding `CCn1cc(C(=O)O)c(=O)c2cc(F)c(N3CCN(S(=O)(=O)c4ccc(OC)c(OC)c4)CC3)cc21`, the growth is 98.9% (inactive). For `CC(=O)C1CCC(C)=CC1=O` (stereo not drawn) the value was 103% (inactive).

In the case of `O=C(O)c1ccc(-n2cc(CNc3ccc(C(F)(F)F)cc3)c(-c3ccccc3)n2)cc1`, the growth is 90.8% (inactive).

`COc1cc(OC)c(C(=O)/C=C/c2ccc(C#N)cc2)c(OC)c1`: the growth is 5.64% (active). As for `CCN(CC)CCCNc1nc(C)cc(Nc2ccc3nc(C)cc(N)c3c2)n1`, the growth is 103% (inactive). For `Cc1ccnc2nc(C(=O)OCC(=O)Nc3ccc(-c4ccccc4)cc3)nn12` the value was 107% (inactive).
